Holding throughout (experiment): log2 ratio of Biotin-Ahx-Ub-VS probe labelling (fragment/DMSO); higher = less target engagement (more negative = stronger competition), active = hit call of the paper (q ≤ 0.05, log2 ratio ≤ -1)
Conditions in all cases: compound concentration: 200 uM; treatment time: 3 h

In assay [1] the target is T1, OTUD6B (UniProt Q8N6M0).
T1 sequence (whole entry): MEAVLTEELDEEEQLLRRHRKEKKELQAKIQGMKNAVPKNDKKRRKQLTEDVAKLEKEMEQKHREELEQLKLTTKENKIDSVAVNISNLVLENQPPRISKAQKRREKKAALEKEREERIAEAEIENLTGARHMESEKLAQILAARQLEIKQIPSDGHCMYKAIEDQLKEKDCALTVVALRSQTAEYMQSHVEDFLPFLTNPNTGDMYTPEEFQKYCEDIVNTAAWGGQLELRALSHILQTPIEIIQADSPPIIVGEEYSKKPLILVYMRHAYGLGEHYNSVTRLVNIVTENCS
In short, it runs like this:
(§1)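 HEK293T lysate in Tris/CHAPS/IGEPAL buffer with protease inhibitors (495 µg per sample) was given fragment at 200 µM or vehicle for 3 h, in triplicate. It then received Biotin-Ahx-Ub-VS at 0.5 µM final for 1 h. Labelled DUBs were NeutrAvidin-enriched, digested with LysC and trypsin, and run by diaPASEF LC-MS/MS. Values are average log2 fragment/vehicle ratios by unpaired t-test on global-median-normalised Spectronaut quantities of proteins with ≥2 unique peptides.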

Assay [2] deals with T2, OTUD7B (UniProt Q6GQQ9).
T2 sequence (whole entry): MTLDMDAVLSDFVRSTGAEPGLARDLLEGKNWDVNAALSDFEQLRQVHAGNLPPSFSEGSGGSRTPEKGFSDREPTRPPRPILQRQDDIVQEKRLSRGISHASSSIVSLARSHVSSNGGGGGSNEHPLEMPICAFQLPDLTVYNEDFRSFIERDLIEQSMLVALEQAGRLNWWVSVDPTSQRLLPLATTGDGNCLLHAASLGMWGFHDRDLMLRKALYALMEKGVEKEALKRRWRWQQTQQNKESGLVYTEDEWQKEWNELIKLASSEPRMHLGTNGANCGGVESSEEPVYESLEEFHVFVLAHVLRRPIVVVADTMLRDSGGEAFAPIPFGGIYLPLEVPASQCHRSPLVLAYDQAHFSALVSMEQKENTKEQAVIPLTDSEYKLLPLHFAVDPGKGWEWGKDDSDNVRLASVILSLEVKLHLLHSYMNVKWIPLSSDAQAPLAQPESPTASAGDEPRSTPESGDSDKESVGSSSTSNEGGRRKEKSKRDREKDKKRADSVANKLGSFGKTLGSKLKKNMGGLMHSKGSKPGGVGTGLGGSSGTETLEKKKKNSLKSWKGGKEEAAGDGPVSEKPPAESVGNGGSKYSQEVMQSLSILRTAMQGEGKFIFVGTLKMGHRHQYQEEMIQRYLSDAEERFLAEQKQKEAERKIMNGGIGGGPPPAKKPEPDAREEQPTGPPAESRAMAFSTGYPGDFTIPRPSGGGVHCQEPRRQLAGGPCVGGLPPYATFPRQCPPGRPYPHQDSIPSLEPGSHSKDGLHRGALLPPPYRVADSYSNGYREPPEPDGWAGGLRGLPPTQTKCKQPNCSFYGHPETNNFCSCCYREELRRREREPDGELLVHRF
In short, it runs like this: as §1

Assay [3] has as its target PRPF8 (UniProt Q6P2Q9). In short, it runs like this:
as §1

In assay [4] the target is T3, PSMD7 (UniProt P51665).
T3 sequence (whole entry): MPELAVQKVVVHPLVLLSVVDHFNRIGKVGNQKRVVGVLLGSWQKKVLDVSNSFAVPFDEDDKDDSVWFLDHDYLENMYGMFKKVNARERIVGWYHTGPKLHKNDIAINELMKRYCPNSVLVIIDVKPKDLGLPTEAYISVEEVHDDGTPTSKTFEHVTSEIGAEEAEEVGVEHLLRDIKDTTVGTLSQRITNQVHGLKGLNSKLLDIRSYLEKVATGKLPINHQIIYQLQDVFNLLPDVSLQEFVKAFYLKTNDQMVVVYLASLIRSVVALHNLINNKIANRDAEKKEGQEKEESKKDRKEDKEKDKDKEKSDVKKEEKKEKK
In short, it runs like this: as §1

Assay [5] has as its target UCHL1 (UniProt P09936). In short, it runs like this: as §1
For assay [6], the target named is T4, UCHL3 (UniProt P15374).
T4 sequence (whole entry): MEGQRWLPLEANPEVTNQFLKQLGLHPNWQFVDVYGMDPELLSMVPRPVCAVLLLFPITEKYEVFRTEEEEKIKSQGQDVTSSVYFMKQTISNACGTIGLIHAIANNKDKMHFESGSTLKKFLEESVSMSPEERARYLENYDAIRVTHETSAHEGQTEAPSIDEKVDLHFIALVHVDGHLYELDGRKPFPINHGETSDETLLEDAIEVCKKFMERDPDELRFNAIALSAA
In short, it runs like this: as §1

The target of assay [7] is T5, UCHL5 (UniProt Q9Y5K5).
T5 sequence (whole entry): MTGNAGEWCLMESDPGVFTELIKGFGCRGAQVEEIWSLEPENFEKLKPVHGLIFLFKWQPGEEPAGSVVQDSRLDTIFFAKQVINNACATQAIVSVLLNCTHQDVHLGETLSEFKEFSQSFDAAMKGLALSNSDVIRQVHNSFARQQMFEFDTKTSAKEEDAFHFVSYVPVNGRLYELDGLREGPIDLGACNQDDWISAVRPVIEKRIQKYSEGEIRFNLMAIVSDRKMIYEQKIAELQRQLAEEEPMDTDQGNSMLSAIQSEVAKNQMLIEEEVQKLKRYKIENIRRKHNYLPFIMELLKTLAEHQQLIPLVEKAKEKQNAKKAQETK
In short, it runs like this:
as §1

Assay [8] deals with USP10 (UniProt Q14694). In short, it runs like this:
as §1

Assay [9] deals with T6, USP15 (UniProt Q9Y4E8).
T6 sequence (whole entry): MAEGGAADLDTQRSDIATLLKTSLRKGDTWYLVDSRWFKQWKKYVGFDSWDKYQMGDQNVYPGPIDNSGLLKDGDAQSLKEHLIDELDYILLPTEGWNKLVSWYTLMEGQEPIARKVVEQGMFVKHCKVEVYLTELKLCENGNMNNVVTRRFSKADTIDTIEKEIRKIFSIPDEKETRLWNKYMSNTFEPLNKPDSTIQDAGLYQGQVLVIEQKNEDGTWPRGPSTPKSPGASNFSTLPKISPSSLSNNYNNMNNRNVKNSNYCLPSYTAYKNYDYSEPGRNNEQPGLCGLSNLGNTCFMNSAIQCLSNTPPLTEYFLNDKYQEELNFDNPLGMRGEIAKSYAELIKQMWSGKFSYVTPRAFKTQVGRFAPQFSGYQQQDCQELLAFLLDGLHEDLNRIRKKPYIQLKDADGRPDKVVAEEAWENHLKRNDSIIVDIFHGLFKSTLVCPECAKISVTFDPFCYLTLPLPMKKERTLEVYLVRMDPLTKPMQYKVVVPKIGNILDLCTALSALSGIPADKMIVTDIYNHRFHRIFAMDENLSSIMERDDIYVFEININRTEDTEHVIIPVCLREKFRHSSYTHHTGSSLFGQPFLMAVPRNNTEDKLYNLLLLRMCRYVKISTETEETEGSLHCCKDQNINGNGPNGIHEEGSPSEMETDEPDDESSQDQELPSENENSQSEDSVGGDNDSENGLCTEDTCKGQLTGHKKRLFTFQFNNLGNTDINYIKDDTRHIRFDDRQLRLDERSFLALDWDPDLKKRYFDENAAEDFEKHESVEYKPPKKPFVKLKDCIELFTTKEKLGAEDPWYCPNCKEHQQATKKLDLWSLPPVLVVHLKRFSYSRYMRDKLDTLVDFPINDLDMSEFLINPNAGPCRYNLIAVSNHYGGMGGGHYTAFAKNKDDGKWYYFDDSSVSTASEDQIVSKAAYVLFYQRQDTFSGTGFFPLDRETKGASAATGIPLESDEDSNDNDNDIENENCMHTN
In short, it runs like this: as §1

Assay [10] has as its target USP16 (UniProt Q9Y5T5). In short, it runs like this:
as §1

We go through 1 compound from the supplement of paper PMC11732987, “Enantioselective OTUD7B fragment discovery through chemoproteomics screening and high-throughput optimisation” (Communications Chemistry, 2025).

A number with no mark means an inactive call.

Sequence of USP10 (Q14694 whole entry): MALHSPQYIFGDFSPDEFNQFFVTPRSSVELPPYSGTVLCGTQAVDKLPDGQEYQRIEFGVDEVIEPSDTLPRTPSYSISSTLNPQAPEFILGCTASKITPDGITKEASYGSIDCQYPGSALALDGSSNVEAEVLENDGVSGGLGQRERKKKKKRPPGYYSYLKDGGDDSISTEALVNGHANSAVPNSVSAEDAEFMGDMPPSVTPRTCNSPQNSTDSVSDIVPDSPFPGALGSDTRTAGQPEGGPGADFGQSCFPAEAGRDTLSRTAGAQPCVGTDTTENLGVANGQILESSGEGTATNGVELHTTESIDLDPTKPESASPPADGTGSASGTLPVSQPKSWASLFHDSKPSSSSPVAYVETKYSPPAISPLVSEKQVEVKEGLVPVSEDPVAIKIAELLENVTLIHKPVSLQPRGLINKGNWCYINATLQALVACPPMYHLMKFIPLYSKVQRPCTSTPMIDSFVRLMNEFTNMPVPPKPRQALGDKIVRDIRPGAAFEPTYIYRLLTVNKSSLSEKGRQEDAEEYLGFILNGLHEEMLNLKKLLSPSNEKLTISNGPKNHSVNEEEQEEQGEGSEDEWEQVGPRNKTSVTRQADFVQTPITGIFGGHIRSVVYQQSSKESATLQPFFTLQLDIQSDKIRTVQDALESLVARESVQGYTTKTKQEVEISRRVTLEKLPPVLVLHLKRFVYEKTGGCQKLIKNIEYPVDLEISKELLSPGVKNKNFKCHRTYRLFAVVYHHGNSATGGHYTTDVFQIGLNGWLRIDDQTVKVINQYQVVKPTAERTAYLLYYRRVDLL
Sequence of USP16 (Q9Y5T5 whole entry, looked up): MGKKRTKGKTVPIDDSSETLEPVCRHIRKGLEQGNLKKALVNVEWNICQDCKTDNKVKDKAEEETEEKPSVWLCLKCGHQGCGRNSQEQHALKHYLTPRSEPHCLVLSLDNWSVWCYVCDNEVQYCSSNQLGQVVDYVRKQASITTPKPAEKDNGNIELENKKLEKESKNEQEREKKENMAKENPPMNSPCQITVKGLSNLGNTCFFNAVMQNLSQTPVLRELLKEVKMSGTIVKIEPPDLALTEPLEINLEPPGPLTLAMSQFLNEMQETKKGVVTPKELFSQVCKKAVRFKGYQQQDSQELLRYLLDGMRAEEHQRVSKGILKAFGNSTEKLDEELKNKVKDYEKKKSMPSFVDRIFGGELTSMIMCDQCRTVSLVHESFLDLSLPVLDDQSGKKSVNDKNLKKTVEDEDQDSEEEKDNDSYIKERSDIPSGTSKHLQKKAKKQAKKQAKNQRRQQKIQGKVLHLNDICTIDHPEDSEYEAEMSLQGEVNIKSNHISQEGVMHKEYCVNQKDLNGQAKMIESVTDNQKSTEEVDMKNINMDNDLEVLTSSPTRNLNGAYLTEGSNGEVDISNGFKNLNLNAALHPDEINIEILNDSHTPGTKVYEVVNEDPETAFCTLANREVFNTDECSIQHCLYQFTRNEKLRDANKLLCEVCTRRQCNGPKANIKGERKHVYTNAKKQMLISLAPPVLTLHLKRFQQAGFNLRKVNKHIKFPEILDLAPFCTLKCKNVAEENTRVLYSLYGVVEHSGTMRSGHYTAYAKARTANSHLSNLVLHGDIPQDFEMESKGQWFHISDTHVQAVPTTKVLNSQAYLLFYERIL
Sequence of UCHL1 (P09936 whole entry, looked up): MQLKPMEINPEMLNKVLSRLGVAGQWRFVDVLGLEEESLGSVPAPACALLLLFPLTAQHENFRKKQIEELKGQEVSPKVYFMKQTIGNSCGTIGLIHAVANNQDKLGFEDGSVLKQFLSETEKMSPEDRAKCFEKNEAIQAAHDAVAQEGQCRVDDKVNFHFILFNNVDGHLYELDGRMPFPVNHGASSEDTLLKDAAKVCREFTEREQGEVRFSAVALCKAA

As to `CCC1c2ccsc2CCN1C(=O)CCl` (stereo not given), the “log2 ratio of Biotin-Ahx-Ub-VS probe labelling” value was -0.158 in assay [1]; -0.505 in [2]; 0.237 in assay [3]; -0.0765 in [4]; -1.35 (active) in assay [5]; -0.00293 in [6]. The “log2 ratio of Biotin-Ahx-Ub-VS probe labelling” value in assay [7] is -0.25; in assay [8] it was -0.134; in assay [9], -0.298; in [10], -0.5.
